Records with an inconclusive call do not appear. Calls of active or inactive are those of the source. Calls follow the shape of the dose curve; as a rule, active = well fitted inhibition curve with a large enough effect; inconclusive = small, poorly fitted or top-dose-only effect; inactive = flat fitted curve, though single readings scatter.
Molecular target: Glutathione peroxidase 1 (Homo sapiens) (UniProt P07203)
Test: Primary qHTS Assay for Inhibitors of Recombinant Selenoprotein Glutathione Peroxidase 1 (GPX1) (AID 1845191); also: nearly all actives have a fitted effect of over 65% in size
Details: recombinant GPX1, GR-coupled NADPH fluorescence, 15 min; series mostly up to 48.8 µM; activity, negative = inhibition: at the top concentration
Summary of the method: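 10 nM GPX1 + cpd, 30 min RT; start w/ 1 mM GSH, 0.5 mM cumene hydroperoxide, 0.5 mM NADPH, 100 nM GR, 0.01% BSA; buffer 50 mM Tris-HCl pH 7.5, 2 mM EDTA, 150 mM NaCl; Fl 340/450, 0 & 15 min.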
% is scaled to controls: 0 for no effect and ±100 for the full control effect.

Chain of Glutathione peroxidase 1 (Homo sapiens) (P07203 whole entry, looked up): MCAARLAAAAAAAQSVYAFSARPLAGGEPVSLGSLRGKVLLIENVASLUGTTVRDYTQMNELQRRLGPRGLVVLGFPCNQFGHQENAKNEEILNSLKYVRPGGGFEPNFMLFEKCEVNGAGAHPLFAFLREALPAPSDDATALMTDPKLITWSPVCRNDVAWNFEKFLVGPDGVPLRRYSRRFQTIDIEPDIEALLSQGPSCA

Structure (SMILES)	activity, negative = inhibition	outcome	Potency
CCCC1CC(C(=O)NC(C(C)Cl)C2OC(SC)C(OP(=O)(O)O)C(O)C2O)N(C)C1 (stereo not drawn)	1.35% [at 27.7 µM] (inactive)		
Cn1c(=O)cc(N2CCC[C@@H](N)C2)n(Cc2cc(F)ccc2C#N)c1=O	-8.65% (inactive)		
CN(CCCCCCN(C)C(=O)Oc1ccc[n+](C)c1)C(=O)Oc1ccc[n+](C)c1		inactive	
OC(CCN1CCCCC1)(c1ccccc1)C1CCCC1 (stereo not drawn)		inactive	
CC(C)OC(=O)CCC/C=C\C[C@@H]1[C@@H](/C=C/[C@@H](O)COc2cccc(C(F)(F)F)c2)[C@H](O)C[C@@H]1O		inactive	
Clc1ccc(CCCOCCCN2CCCCC2)cc1	-3.24% (inactive)		
CC(OC(=O)NCC1(CC(=O)O)CCCCC1)OC(=O)C(C)C (stereo not drawn)	-5.57% (inactive)		
COC(=S)NCCn1c([N+](=O)[O-])cnc1C	-7.27% (inactive)		
CC(C)C[C@H]1C(=O)O[C@H](Cc2ccc(N3CCOCC3)cc2)C(=O)N(C)[C@@H](CC(C)C)C(=O)O[C@H](C)C(=O)N(C)[C@@H](CC(C)C)C(=O)O[C@H](Cc2ccc(N3CCOCC3)cc2)C(=O)N(C)[C@@H](CC(C)C)C(=O)O[C@H](C)C(=O)N1C	2.88% (inactive)		
CC(C)OC(=O)CCC/C=C\C[C@@H]1[C@@H](CC[C@@H](O)CCc2ccccc2)[C@H](O)C[C@@H]1O		inactive [at 9.52 µM]	
CCCCCCCCCCCCOC(=O)CS(=O)(=O)O	3.4% (inactive)		
CCCCC[C@H](O)/C=C/[C@@H]1[C@@H](C/C=C/CCCC(=O)O)[C@@H](O)C[C@H]1O	-21.9% (inactive)		
CCCCCCCCCCCC(=O)OCN1C(=O)CCc2ccc(OCCCCN3CCN(c4cccc(Cl)c4Cl)CC3)cc21	3.43% [at 15.3 µM] (inactive)		
CO[C@H]1C[C@H](O[C@@H]2[C@H](C)O[C@H](O[C@@H]3/C(C)=C/C[C@@H]4C[C@@H](C[C@]5(C=C[C@H](C)[C@@H](C6CCCCC6)O5)O4)OC(=O)[C@@H]4C=C(C)C(O)[C@H]5OC/C(=C\C=C\[C@@H]3C)[C@]54O)C[C@@H]2OC)O[C@@H](C)[C@@H]1O (stereo partly drawn)	-17.7% (inactive)		
CCC(c1ccccc1)c1c(O)c2ccccc2oc1=O (stereo not drawn)	-19.2% (inactive)		
CCCCC(=O)O[C@]1(C(=O)COC(C)=O)CC[C@H]2[C@@H]3CCC4=CC(=O)C=C[C@]4(C)[C@H]3[C@@H](O)C[C@@]21C	-11.2% (inactive)		
O=C(O)[C@H]1OC(O)[C@H](O)[C@@H](O)[C@@H]1O (stereo partly drawn)	3.97% (inactive)		
[2H]N[C@@H](Cc1ccccc1)C(=O)N1CCC[C@H]1C(=O)N[C@@H](CCCNC(=N)N)C(=O)N1CCC[C@H]1C(=O)NCC(=O)NCC(=O)NCC(=O)NCC(=O)N[C@@H](CC(N)=O)C(=O)NCC(=O)N[C@@H](CC(=O)O)C(=O)N[C@@H](Cc1ccccc1)C(=O)N[C@@H](CCC(=O)O)C(=O)N[C@@H](CCC(=O)O)C(=O)N[C@H](C(=O)N1CCC[C@H]1C(=O)N[C@@H](CCC(=O)O)C(=O)N[C@@H](CCC(=O)O)C(=O)N[C@@H](Cc1ccc(O)cc1)C(=O)N[C@@H](CC(C)C)C(=O)O)[C@@H](C)CC		inactive [at 9.52 µM]	
C[N+]1(C)[C@@H]2CC(OC(=O)C(O)(c3cccs3)c3cccs3)C[C@H]1[C@H]1O[C@@H]12 (stereo partly drawn)		inactive	
N#Cc1c(N2C[C@@H]3NCCO[C@H]3C2)c(F)cc2c(=O)c(C(=O)O)cn(C3CC3)c12	-17.1% (inactive)		
O=C(OCCN(CCO)CCO)c1ccccc1O	4.43% (inactive)		
CC1=CC(O)CC(C)(C)C1/C=C/C(C)=C/C=C/C(C)=C/C=C/C=C(C)/C=C/C=C(C)/C=C/C1=C(C)CC(O)CC1(C)C (stereo not drawn)	-0.686% (inactive)		
O=C1CCC(C(=O)O)N1 (stereo not drawn)		inactive	
O=C(OC[C@H]1O[C@@H](OC(=O)c2cc(O)c(O)c(O)c2)[C@H](O)[C@@H](OC(=O)c2cc(O)c(O)c(O)c2)[C@@H]1O)c1cc(O)c(O)c(O)c1		inactive	
CC[C@H]1OC(=O)[C@H](C)[C@@H](O[C@H]2C[C@@](C)(OC)[C@@H](O)[C@H](C)O2)[C@H](C)[C@@H](O[C@@H]2O[C@H](C)C[C@H](N(C)C)[C@H]2O)C(C)(O)C[C@@H](C)/C(=N\OCOCCOC)[C@H](C)[C@@H](O)[C@]1(C)O (stereo partly drawn)			inactive
C=C1/C(=C/C=C2\CCC[C@]3(C)[C@@H]([C@H](C)CCCC(O)(C(F)(F)F)C(F)(F)F)CC[C@@H]23)C[C@@H](O)C[C@@H]1O	-22.8% (inactive)		
OC(c1ccccc1)(c1ccccc1)C12CC[N+](CCOCc3ccccc3)(CC1)CC2	-2.29% (inactive)		
CCCCCCCCCC(=O)OC1(c2ccc(Cl)cc2)CCN(CCCC(=O)c2ccc(F)cc2)CC1	-13.2% (inactive)		
